Measurements as given in the supplement of paper PMC9262897, “Low-cost anti-mycobacterial drug discovery using engineered E. coli” (Nature Communications, 2022).
Where a name gives a salt, the structure may show the parent alone. ± gives the standard deviation of the averaged measurements.

How the values were obtained:
Experiment in all cases: growth (OD600 after 10 h); higher = more growth (less inhibition)
[1] = tested on: E. coli TESEC Alr+ wild-type control; details: compound 0.1 mM; raw OD600 reference: median of DMSO wells 0.241, cell-free background 0.041
Method: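 TESEC Mtb Alr E. coli, or the Alr+ wild-type control, in 384-well plates with Prestwick library compounds at 0.1 mM and 1% DMSO, across arabinose induction levels of 1E3 to 1E7 nM. Growth is read as OD600 after 10 h at 37 °C in triplicate biological replicates.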

E. coli TESEC Mtb Asd = details: compound 0.1 mM
Method: (§1)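 TESEC E. coli strains in which the native enzyme is deleted and replaced by arabinose-inducible Mtb Asd, DapB, CysH or TrpD, each grown in its selective medium. Strains were screened against the Prestwick library at 0.1 mM and 1% DMSO in 384-well format at low and high arabinose induction. Growth is read as OD600 after 10 h in triplicate.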

E. coli TESEC Mtb DapB = details: compound 0.1 mM
Method: as §1

[2] = tested on: E. coli TESEC Alr+ wild-type control; details: compound 0.1 mM; raw OD600 reference: median of DMSO wells 0.49, cell-free background 0.052
Method: (§2)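 TESEC Mtb Alr E. coli (ΔaraC ΔtolC ΔentC Δalr ΔdadX, arabinose-inducible Mtb Alr) or the Alr+ wild-type control strain, grown in defined M9-fructose medium without D-alanine in 96-well plates with Prestwick library compounds at 0.1 mM and 1% DMSO. Low Alr induction is 0.1 µM arabinose and high induction is 10 mM arabinose.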

E. coli TESEC Mtb Alr = details: compound 0.1 mM
Method: as §2

[3] = arabinose induction (level): High, raw OD600 reference: median of DMSO wells 0.331, cell-free background 0.041
[4] = arabinose induction (level): Low, raw OD600 reference: median of DMSO wells 0.417, cell-free background 0.041
[5] = arabinose induction (level): High, raw OD600 reference: median of DMSO wells […], cell-free background 0.041
[6] = arabinose induction (level): Low, raw OD600 reference: median of DMSO wells 0.227, cell-free background 0.041
[7] = arabinose 100 nM, raw OD600 reference: median of DMSO wells 0.413, cell-free background 0.052
[8] = arabinose 10000000 nM, raw OD600 reference: median of DMSO wells […], cell-free background 0.052

Structure (SMILES) | growth [1] | growth (E. coli TESEC Mtb Asd; [3]) | growth (E. coli TESEC Mtb Asd; [4]) | growth (E. coli TESEC Mtb DapB; [5]) | growth (E. coli TESEC Mtb DapB; [6]) | growth [2] | growth (E. coli TESEC Mtb Alr; [7]) | growth (E. coli TESEC Mtb Alr; [8])
CC(C)NCC(O)COc1cccc2[nH]ccc12 (configuration not stated) [Pindolol] | 0.233 ± 0.0063 | 0.393 ± 0.0086 | 0.403 ± 0.021 | 0.201 ± 0.011 | 0.231 ± 0.048 | 0.474 ± 0.048 | 0.413 ± 0.0051 | 0.376 ± 0.013
CC[N+](CC)(CC(=O)Nc1c(C)cccc1C)Cc1ccccc1 [Denatonium benzoate] | 0.216 ± 0.0039 | 0.401 ± 0.018 | 0.46 ± 0.0089 | 0.189 ± 0.015 | 0.224 ± 0.024 | 0.439 ± 0.016 | 0.402 ± 0.018 | 0.338 ± 0.02
CC(C)OC(=O)C(C)(C)Oc1ccc(C(=O)c2ccc(Cl)cc2)cc1 [Fenofibrate] | 0.219 ± 0.0026 | 0.298 ± 0.013 | 0.397 ± 0.039 | 0.176 ± 0.015 | 0.215 ± 0.037 | 0.469 ± 0.026 | 0.401 ± 0.016 | 0.089 ± 0.01
CN(N=O)C(=O)N[C@H]1C(O)O[C@H](CO)[C@@H](O)[C@@H]1O (mixture of isomers) [Streptozotocin] | 0.197 ± 0.0036 | 0.243 ± 0.0054 | 0.305 ± 0.045 | 0.192 ± 0.016 | 0.206 ± 0.015 | 0.226 ± 0.025 | 0.378 ± 0.019 | 0.0602 ± 0.0034
Cc1nnc(SCC2=C(C(=O)O)N3C(=O)[C@@H](NC(=O)Cn4cnnn4)[C@H]3SC2)s1 [Cefazolin sodium salt] | 0.286 ± 0.013 | 0.313 ± 0.07 | 0.428 ± 0.0098 | 0.192 ± 0.0067 | 0.237 ± 0.019 | 0.562 ± 0.098 | 0.328 ± 0.015 | 0.363 ± 0.0051
O=C1c2ccccc2S(=O)(=O)N1CCCCN1CCN(c2ncccn2)CC1 [Ipsapirone] | 0.206 ± 0.0034 | 0.226 ± 0.048 | 0.389 ± 0.064 | 0.205 ± 0.026 | 0.221 ± 0.021 | 0.551 ± 0.04 | 0.4 ± 0.0047 | 0.313 ± 0.012
CCn1cc(C(=O)O)c(=O)c2cnc(N3CCCC3)nc21 [Piromidic acid] | 0.228 ± 0.0041 | 0.288 ± 0.037 | 0.432 ± 0.015 | 0.208 ± 0.016 | 0.239 ± 0.025 | 0.144 ± 0.003 | 0.12 ± 0.021 | 0.105 ± 0.015
COc1cccc2c1C(=O)c1c(O)c3c(c(O)c1C2=O)C[C@@](O)(C(C)=O)C[C@@H]3O[C@H]1C[C@H](N)[C@H](O)[C@H](C)O1 [Daunorubicin hydrochloride] | 0.0457 ± 0.0022 | 0.058 ± 0.0071 | 0.0577 ± 0.0054 | 0.0527 ± 0.0011 | 0.0519 ± 0.00092 | 0.053 ± 0.00055 | 0.0571 ± 0.0011 | 0.0536 ± 0.00026
CC(C)(C)NC[C@H](O)COc1ccccc1C1CCCC1 [Penbutolol sulfate] | 0.211 ± 0.0068 | 0.205 ± 0.028 | 0.295 ± 0.038 | 0.184 ± 0.013 | 0.207 ± 0.015 | 0.429 ± 0.019 | 0.412 ± 0.0049 | 0.261 ± 0.047
CC(=O)Oc1cccc2c1C(=O)c1c(OC(C)=O)cc(C(=O)O)cc1C2=O [Diacerein] | 0.122 ± 0.0032 | 0.224 ± 0.019 | 0.348 ± 0.045 | 0.208 ± 0.019 | 0.23 ± 0.015 | 0.087 ± 0.0013 | 0.0492 ± 0.00056 | 0.0619 ± 0.0035
Cc1noc(NS(=O)(=O)c2ccc(N)cc2)c1C [Sulfisoxazole] | 0.248 ± 0.0068 | 0.308 ± 0.035 | 0.386 ± 0.073 | 0.19 ± 0.0067 | 0.205 ± 0.022 |  | 0.424 ± 0.012 | 0.313 ± 0.019
